In ChEMBL document CHEMBL1961873, “Compounds: GSK PKIS; Assays: Nanosyn kinase panel” (2012) one finds inhibition data, which are given here for three compounds.

The inhibition is the relative decrease from the control value, in per cent.

Experiment [1] concerns the target T1, Ephrin type-B receptor 2 (Homo sapiens) (UniProt P29323).
T1 sequence (whole entry): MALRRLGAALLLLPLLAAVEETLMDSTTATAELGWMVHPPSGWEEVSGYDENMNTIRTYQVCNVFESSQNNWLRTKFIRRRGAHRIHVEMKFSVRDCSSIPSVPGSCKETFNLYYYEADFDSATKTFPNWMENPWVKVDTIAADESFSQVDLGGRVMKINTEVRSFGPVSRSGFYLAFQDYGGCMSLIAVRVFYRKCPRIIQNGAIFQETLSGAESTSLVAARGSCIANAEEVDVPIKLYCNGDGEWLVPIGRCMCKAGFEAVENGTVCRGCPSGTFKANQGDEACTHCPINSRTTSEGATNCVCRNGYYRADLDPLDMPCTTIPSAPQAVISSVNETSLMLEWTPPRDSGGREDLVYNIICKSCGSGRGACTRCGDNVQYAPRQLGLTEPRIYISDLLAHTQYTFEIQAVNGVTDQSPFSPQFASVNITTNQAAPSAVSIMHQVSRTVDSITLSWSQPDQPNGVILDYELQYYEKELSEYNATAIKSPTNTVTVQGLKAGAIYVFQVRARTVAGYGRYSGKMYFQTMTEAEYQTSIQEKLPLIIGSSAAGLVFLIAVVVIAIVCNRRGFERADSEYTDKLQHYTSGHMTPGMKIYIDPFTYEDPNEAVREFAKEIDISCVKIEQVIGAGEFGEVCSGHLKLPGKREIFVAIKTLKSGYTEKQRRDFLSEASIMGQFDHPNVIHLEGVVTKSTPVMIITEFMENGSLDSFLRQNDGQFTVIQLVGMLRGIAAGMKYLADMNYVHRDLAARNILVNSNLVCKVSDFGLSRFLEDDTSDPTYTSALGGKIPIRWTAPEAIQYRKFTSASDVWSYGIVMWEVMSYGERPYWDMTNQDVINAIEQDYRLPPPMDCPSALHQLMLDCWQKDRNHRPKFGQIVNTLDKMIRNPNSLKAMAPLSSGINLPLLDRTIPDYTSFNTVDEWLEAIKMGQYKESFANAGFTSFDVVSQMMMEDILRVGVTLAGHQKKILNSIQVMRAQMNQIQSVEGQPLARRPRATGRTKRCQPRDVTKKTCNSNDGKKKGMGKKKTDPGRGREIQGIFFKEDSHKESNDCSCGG
The following applies: at 1 µM.

Experiment [2] has as its target T2, Ephrin type-B receptor 3 (Homo sapiens) (UniProt P54753).
T2 sequence (whole entry): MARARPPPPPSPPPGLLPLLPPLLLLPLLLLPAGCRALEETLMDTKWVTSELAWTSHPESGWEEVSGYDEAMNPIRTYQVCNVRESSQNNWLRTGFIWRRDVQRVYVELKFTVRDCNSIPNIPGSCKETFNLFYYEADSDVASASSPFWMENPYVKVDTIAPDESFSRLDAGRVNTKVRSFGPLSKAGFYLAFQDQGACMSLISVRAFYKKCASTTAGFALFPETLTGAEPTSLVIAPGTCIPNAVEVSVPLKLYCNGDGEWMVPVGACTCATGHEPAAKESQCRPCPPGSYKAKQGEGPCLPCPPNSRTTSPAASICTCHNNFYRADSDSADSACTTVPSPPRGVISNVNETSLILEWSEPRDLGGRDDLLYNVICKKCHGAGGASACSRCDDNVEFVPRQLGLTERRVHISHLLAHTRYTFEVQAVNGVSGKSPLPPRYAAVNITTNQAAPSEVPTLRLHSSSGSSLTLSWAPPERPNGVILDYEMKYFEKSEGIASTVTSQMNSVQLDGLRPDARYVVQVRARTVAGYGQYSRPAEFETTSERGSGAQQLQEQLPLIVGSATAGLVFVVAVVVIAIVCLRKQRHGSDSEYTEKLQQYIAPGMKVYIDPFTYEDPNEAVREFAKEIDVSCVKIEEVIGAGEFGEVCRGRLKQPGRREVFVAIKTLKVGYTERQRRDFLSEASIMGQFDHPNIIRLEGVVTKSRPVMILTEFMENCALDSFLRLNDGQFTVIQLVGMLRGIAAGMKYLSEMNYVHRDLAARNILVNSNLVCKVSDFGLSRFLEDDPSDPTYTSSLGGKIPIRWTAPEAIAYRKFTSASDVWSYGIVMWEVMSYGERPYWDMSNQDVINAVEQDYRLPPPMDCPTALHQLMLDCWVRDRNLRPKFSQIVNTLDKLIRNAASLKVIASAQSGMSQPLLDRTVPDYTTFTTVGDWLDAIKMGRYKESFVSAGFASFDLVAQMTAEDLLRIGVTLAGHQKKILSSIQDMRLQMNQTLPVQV
Particulars: at 0.1 µM.

Experiment [3] deals with T2, Ephrin type-B receptor 3 (Homo sapiens). Particulars: at 1 µM.
For experiment [4], the target named is T3, Ephrin type-B receptor 4 (Homo sapiens) (UniProt P54760).
T3 sequence (whole entry): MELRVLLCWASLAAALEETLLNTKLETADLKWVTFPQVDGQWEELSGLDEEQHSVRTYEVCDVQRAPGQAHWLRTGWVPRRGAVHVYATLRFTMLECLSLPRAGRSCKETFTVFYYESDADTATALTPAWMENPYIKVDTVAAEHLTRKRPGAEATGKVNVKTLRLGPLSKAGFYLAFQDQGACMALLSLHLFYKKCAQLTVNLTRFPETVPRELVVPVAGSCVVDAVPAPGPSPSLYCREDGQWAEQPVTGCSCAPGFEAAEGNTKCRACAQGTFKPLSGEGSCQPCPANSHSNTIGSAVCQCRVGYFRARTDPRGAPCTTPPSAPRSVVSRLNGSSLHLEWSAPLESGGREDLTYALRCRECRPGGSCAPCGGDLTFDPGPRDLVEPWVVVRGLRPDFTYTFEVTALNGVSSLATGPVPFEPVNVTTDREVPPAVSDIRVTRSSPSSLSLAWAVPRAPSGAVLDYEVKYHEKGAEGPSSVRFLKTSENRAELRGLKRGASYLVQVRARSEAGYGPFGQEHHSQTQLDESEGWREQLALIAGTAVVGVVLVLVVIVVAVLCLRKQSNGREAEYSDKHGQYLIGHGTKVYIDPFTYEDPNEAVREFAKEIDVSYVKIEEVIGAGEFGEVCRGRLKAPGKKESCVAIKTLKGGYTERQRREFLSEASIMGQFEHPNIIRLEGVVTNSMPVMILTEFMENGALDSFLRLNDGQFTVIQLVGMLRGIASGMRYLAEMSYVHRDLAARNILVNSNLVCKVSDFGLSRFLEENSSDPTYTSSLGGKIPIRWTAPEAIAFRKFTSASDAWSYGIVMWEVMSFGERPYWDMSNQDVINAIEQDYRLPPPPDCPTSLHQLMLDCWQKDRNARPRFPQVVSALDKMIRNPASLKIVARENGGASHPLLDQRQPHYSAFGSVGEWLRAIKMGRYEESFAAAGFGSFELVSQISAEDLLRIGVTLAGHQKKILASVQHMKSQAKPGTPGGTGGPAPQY
The following applies: at 0.1 µM.

Experiment [5] concerns the target T3, Ephrin type-B receptor 4 (Homo sapiens). Particulars: at 1 µM.
Experiment [6] deals with Receptor tyrosine-protein kinase erbB-2 (Homo sapiens) (UniProt P04626). The following applies: at 0.1 µM.
Sequence of Receptor tyrosine-protein kinase erbB-2 (Homo sapiens) (P04626 whole entry): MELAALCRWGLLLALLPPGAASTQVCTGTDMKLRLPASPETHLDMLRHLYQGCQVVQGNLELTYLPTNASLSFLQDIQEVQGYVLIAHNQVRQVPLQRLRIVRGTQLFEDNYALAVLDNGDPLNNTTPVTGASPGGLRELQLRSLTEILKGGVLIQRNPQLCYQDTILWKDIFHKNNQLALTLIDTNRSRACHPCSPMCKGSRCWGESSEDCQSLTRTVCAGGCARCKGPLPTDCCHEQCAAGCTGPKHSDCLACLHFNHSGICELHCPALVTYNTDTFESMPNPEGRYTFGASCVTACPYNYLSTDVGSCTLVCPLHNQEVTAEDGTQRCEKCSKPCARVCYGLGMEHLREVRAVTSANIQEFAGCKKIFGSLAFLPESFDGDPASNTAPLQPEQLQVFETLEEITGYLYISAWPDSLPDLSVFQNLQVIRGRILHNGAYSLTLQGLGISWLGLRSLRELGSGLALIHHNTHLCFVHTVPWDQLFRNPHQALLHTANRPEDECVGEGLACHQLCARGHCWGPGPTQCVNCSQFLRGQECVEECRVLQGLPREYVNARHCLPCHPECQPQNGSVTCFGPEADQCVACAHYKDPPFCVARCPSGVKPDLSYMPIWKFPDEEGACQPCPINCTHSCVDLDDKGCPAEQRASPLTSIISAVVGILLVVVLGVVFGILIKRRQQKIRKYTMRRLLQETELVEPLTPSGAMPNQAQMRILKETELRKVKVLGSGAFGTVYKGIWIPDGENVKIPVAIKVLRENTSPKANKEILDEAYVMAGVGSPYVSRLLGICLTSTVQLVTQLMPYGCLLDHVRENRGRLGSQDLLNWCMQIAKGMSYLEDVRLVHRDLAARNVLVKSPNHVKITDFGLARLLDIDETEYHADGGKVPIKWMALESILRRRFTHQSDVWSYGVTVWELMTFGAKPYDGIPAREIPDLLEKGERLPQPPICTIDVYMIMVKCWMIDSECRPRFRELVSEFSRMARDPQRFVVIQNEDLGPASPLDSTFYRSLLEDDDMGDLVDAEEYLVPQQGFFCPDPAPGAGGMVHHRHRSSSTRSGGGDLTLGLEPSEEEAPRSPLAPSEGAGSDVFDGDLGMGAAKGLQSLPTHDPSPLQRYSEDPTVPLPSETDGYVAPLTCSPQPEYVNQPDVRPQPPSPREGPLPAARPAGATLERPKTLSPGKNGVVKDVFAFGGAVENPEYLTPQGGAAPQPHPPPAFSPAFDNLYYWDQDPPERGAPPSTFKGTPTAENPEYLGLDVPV
Experiment [7] has the same target. Particulars: at 1 µM.
Experiment [8] has as its target Receptor tyrosine-protein kinase erbB-4 (Homo sapiens) (UniProt Q15303). Particulars: at 0.1 µM.
Experiment [9] has the same target. Particulars: at 1 µM.
The target of experiment [10] is Tyrosine-protein kinase Fer (Homo sapiens) (UniProt P16591). Particulars: at 0.1 µM.
For experiment [11] the target is unchanged. The following applies: at 1 µM.
Experiment [12] concerns the target Tyrosine-protein kinase Fes/Fps (Homo sapiens) (UniProt P07332). The following applies: at 0.1 µM.
The target is the same in experiment [13]. The following applies: at 1 µM.
The target of experiment [14] is Fibroblast growth factor receptor 1 (Homo sapiens) (UniProt P11362). Particulars: at 0.1 µM.
Sequence of Fibroblast growth factor receptor 1 (Homo sapiens) (P11362 22-822 limits assumed): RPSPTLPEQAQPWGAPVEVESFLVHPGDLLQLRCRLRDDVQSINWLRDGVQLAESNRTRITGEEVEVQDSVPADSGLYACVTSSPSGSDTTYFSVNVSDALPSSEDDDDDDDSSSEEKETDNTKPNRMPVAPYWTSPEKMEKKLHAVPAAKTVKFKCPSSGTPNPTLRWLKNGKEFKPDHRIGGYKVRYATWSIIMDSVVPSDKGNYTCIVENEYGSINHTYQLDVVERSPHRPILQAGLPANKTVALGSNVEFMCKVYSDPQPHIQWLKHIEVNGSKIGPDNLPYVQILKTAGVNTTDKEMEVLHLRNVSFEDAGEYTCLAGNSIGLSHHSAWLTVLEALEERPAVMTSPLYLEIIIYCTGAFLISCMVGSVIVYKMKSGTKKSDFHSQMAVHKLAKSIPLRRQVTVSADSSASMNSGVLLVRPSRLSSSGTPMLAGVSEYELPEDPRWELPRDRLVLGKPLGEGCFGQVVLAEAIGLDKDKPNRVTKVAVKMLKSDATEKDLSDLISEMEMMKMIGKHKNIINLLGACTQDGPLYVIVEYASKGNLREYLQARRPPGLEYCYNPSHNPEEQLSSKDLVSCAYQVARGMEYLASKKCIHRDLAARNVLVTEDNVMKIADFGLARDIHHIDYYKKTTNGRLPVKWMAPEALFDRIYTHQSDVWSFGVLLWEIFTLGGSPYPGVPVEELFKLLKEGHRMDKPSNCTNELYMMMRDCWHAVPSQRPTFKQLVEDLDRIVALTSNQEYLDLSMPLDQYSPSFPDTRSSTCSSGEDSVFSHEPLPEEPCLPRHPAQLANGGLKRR
The target is the same in experiment [15]. The following applies: at 1 µM.
The target of experiment [16] is Fibroblast growth factor receptor 2 (Homo sapiens) (UniProt P21802). Particulars: at 0.1 µM.
Sequence of Fibroblast growth factor receptor 2 (Homo sapiens) (P21802 22-821 limits assumed): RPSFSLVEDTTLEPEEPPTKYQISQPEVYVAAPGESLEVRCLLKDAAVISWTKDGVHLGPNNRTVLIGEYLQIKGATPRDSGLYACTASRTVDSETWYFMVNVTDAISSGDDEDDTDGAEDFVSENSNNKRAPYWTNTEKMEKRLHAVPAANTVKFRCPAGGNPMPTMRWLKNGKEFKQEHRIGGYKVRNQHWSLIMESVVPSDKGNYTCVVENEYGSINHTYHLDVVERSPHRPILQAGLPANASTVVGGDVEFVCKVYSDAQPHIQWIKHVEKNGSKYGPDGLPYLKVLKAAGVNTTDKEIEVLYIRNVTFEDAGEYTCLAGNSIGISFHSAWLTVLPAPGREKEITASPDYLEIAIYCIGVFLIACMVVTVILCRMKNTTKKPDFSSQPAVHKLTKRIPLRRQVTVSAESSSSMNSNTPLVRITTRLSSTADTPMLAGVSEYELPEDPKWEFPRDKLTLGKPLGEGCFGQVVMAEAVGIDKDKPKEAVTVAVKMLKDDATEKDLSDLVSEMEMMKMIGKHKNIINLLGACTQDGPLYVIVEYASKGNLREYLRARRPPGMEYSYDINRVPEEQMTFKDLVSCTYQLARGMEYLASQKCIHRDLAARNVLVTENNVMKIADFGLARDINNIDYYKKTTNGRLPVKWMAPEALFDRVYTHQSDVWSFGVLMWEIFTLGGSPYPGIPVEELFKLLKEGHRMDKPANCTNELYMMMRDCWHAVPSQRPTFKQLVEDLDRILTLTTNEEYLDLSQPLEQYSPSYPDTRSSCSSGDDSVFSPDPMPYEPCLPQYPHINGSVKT
Experiment [17] has the same target. Particulars: at 1 µM.
Experiment [18] addresses Fibroblast growth factor receptor 3 (Homo sapiens) (UniProt P22607). The following applies: at 0.1 µM.
Experiment [19] shares this target. The following applies: at 1 µM.
In experiment [20] the target is Fibroblast growth factor receptor 4 (Homo sapiens) (UniProt P22455). Particulars: at 0.1 µM.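 Further: values are mean percent inhibition of FGFR4.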
Sequence of Fibroblast growth factor receptor 4 (Homo sapiens) (P22455 22-802 limits assumed): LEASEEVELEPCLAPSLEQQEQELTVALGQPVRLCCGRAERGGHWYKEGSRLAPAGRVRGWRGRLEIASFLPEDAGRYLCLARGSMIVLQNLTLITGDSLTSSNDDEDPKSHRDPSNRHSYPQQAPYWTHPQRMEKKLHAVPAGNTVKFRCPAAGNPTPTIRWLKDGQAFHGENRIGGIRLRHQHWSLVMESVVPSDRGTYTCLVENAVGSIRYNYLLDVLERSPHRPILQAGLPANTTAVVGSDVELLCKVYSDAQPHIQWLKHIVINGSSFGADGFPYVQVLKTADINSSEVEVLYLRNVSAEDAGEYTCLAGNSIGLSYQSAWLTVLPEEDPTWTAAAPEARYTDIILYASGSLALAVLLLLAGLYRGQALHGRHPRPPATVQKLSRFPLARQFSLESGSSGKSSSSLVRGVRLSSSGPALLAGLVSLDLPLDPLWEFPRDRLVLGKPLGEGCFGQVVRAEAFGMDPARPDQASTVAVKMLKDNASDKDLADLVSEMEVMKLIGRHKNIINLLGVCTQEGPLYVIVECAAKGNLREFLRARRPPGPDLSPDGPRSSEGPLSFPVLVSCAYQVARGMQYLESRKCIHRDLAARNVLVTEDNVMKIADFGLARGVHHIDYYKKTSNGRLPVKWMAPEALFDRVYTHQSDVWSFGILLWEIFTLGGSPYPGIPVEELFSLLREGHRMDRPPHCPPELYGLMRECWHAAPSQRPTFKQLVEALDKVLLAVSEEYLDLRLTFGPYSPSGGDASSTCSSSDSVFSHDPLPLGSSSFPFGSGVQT

Sequence of Tyrosine-protein kinase Fes/Fps (Homo sapiens) (P07332 whole entry): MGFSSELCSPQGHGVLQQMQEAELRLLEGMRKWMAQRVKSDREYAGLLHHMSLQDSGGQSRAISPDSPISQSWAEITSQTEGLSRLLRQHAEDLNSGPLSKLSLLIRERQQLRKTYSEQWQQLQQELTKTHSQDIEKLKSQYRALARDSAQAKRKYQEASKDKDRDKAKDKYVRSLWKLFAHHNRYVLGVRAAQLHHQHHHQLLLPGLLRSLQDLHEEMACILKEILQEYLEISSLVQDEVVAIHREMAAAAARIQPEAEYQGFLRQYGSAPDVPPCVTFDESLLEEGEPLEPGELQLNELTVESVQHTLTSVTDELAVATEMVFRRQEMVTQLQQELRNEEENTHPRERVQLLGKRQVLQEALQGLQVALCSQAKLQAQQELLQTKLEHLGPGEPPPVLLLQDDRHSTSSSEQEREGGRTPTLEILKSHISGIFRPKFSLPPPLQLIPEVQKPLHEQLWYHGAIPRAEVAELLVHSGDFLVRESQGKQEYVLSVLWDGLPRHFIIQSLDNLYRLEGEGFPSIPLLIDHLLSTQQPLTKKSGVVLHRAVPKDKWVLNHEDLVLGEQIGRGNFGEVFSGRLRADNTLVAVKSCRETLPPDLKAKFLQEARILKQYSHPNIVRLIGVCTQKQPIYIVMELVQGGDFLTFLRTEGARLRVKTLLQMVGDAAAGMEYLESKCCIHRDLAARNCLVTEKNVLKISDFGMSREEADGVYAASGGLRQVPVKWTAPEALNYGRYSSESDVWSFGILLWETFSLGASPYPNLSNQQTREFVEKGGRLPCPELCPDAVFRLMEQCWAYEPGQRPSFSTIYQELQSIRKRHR

Regarding `COc1cc2ncn(-c3cc(OCc4ccccc4C(F)(F)F)c(C(C)=O)s3)c2cc1OC`, the inhibition was found to be 9% in experiment [1]; 3.62% in experiment [2]; 3.29% in [3]; 0.64% in experiment [4]; 3.47% in experiment [5]; 3.47% in [6]. Also, the inhibition in experiment [7] was 4.43%; in [8] it was 6.91%; in experiment [9], 9.68%; in experiment [10], 2.43%; in experiment [11] it was 7.96%; in experiment [12], 2.84%. Further, the inhibition amounted to 2.74% in experiment [13]; 2.64% in [14]; 2.73% in experiment [15]; 3.27% in [16]; 9.16% in experiment [17]; 2.58% in experiment [18]. Besides, the inhibition was 6.41% in experiment [19] and -0.33% in experiment [20].

Turning to `COc1ccc2cc(-c3c(-c4ccncc4)nc(-c4ccc(S(C)(=O)=O)cc4C)n3C)ccc2c1`, the inhibition in [1] is 12.5%; in experiment [2], 7.13%; in experiment [3], 10.9%; in [4], 4.32%; in [5], 14.2%; in [6], 5.67%. Moreover, the inhibition was determined as 8.01% in experiment [7]; 15% in experiment [8]; 44.4% in experiment [9]; 3.19% in experiment [10]; 6.59% in experiment [11]; 3.14% in experiment [12]. The inhibition in experiment [13] turned out to be 3.35%; in [14], 2.35%; in [15], 6.54%; in [16] it was 3.92%; in experiment [17], 6.16%; in [18] it was 4.02%. Further, the inhibition was 6.07% in experiment [19] and -7.02% in [20].

Regarding `CCS(=O)(=O)c1ccc(OC)c(Nc2ncc(-c3cccc(-c4ccccc4F)c3)o2)c1`, the inhibition in experiment [1] was 11.9%; in experiment [2] it was 2.15%; in experiment [3], 0.93%; in experiment [4], 0.78%; in [5], 8.8%; in experiment [6], -0.34%. The inhibition was 2.22% in [7]; 5.89% in [8]; 15.2% in [9]; 0.83% in experiment [10]; 2.29% in experiment [11]; -0.07% in experiment [12]. The inhibition stood at 0.23% in experiment [13]; 6.92% in [14]; 40% in experiment [15]; 29.3% in experiment [16]; 60.6% in experiment [17]; 29.3% in experiment [18]. For the same compound, the inhibition was 65.5% in experiment [19] and 3.01% in [20].
